Reference: PubChem BioAssay (EPA / NIEHS)
Values joined by “and” are separate entries in the source; they are usually repeats but may differ in a detail not shown here. Equal values may be shown once. Active and inactive are the calls of the source. Rule for the calls: active = hit-call score of the fitted dose curve at least 0.9, where 1 is the maximum; inactive = score below 0.9.

Assays:
[1] = ATG_CMV_CIS: Attagene CIS-FACTORIAL HepG2 Assay for human CMV (Internal Marker) (AID 2282928); conditions: HepG2 CMV promoter reporter, transcription factor profiling; actives raise or lower the signal;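 note: endpoint acts as a background internal control marker rather than a target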
Summary of the method: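 HepG2 cells transiently transfected with multiple cis-regulated reporter units; 24 h compound exposure. Reporter mRNA quantified by RT-PCR, 6-FAM primer-extension labeling, HpaI digestion and capillary electrophoresis; bidirectional fitting against DMSO baseline.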

[2] = ATG_DR4_LXR_CIS: Attagene CIS-FACTORIAL HepG2 Assay for human Liver X Receptor (LXR), DR4 submotif (AID 2282929); conditions: HepG2 Attagene DR4 cis-reporter, mRNA transcription; AC50: actives raise or lower the signal unless noted; outcome: actives raise or lower the signal unless noted
Summary of the method: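 Measures endogenous transcription factor activity via a DR4-driven reporter transcript in human HepG2 cells. Compounds incubated 24 h; mRNA quantified by RT-PCR and capillary electrophoresis, analysed as gain or loss of signal versus DMSO.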

[3] = molecular target: Aryl hydrocarbon receptor (Homo sapiens) (UniProt P35869); experiment: ATG_Ahr_CIS: Attagene CIS-FACTORIAL HepG2 Assay for human Aryl Hydrocarbon Receptor (Ahr) (AID 2282930); conditions: HepG2 AhR cis-factorial reporter transcription; actives raise or lower the signal
Aryl hydrocarbon receptor (Homo sapiens), sequence (P35869 whole entry, looked up): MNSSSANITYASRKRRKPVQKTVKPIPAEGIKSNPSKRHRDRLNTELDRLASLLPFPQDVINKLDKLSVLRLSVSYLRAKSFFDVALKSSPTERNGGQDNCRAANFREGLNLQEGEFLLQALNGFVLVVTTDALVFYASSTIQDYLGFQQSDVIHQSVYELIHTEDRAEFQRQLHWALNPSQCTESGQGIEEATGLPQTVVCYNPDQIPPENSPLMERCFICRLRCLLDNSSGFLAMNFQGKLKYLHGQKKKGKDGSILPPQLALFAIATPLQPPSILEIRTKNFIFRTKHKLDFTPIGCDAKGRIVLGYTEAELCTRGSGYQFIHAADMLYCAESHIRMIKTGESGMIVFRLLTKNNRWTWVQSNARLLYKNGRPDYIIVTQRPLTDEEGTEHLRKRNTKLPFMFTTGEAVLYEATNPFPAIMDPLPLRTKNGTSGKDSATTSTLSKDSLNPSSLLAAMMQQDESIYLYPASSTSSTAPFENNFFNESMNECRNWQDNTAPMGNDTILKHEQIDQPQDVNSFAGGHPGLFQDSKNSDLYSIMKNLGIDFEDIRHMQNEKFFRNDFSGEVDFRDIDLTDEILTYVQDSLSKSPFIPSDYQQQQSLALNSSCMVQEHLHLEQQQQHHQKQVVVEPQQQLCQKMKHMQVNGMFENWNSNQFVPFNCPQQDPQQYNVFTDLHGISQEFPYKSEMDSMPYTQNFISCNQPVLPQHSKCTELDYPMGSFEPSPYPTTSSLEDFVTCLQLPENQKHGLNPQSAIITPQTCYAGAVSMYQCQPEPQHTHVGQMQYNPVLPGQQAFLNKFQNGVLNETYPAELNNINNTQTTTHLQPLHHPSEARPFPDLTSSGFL
Summary of the method: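 HepG2, transient MRTU (cis) transfection, 24 h exposure. RNA → cDNA → PCR → 6-FAM primer extension → HpaI 2 h 37 C → CE. Fit: bidirectional, DMSO baseline.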

[4] = ATG_AP_1_CIS: Attagene CIS-FACTORIAL HepG2 Assay for human Activator Protein 1 (AP-1) (AID 2282931); conditions: HepG2 Attagene cis-factorial AP-1 reporter mRNA; actives raise or lower the signal
Summary of the method: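 Bidirectional concentration-response fitting against DMSO controls. Underlying signal: reporter mRNA from cis-promoter constructs in transiently transfected HepG2, measured after 24 h by RT-PCR and capillary electrophoresis.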

[5] = ATG_AP_2_CIS: Attagene CIS-FACTORIAL HepG2 Assay for human Activator Protein 2 (AP-2) (AID 2282932); conditions: HepG2 AP-2 cis-reporter, Attagene transcription factor profiling; AC50: actives raise or lower the signal unless noted; outcome: actives raise or lower the signal unless noted
Summary of the method: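 Step one: transient transfection of HepG2 with reporter transcription units. Step two: 24 h chemical exposure. Step three: RNA extraction, RT-PCR, labelled fragment analysis by capillary electrophoresis; DMSO serves as baseline.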

[6] = ATG_BRE_CIS: Attagene CIS-FACTORIAL HepG2 Assay for human Bone Morphogenetic Protein (BMP) Response Element (BRE) (AID 2282933); conditions: HepG2 BMP response element reporter, Attagene transcription factor profiling; actives raise or lower the signal
Summary of the method: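 Gain- or loss-of-signal was derived by bidirectional fitting against DMSO controls. The signal came from reporter mRNA, measured by RT-PCR and capillary electrophoresis, in HepG2 cells transiently carrying multiple reporter units and dosed for 24 h.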

[7] = molecular target: Retinoic acid receptor alpha (Homo sapiens) (UniProt P10276); experiment: ATG_DR5_RAR_CIS: Attagene CIS-FACTORIAL HepG2 Assay for human Retinoic Acid Receptor Alpha (RARE), DR5 submotif (AID 2282934); conditions: HepG2 Attagene cis-factorial RARE DR5 reporter, mRNA; actives raise or lower the signal;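 for AC50: reporter responds to endogenous RAR alpha beta and gamma in HepG2 not RARA alone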
Retinoic acid receptor alpha (Homo sapiens), sequence (P10276 whole entry, looked up): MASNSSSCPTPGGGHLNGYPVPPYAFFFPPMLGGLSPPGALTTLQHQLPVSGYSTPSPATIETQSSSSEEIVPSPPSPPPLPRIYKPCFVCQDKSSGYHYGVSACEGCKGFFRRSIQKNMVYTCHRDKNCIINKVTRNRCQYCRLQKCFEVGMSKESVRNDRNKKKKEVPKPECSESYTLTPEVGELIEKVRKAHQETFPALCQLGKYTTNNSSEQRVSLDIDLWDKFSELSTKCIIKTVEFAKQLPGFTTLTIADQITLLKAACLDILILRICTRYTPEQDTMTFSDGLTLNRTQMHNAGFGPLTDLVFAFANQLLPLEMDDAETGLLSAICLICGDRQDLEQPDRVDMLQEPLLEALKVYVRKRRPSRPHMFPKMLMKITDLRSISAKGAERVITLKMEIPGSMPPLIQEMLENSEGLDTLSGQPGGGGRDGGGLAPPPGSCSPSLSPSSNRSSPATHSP
Summary of the method: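 HepG2, transient cis-reporter transfection, 24 h exposure. mRNA readout: RT-PCR, FAM label, HpaI cut, capillary electrophoresis. DMSO baseline, gain/loss fitting.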

[8] = molecular target: Transcription factor E2F1 (Homo sapiens) (UniProt Q01094); experiment: ATG_E2F_CIS: Attagene CIS-FACTORIAL HepG2 Assay for human E2F Transcription Factor 1 (AID 2282935); conditions: HepG2 Attagene cis-reporter, E2F reporter RNA transcripts; actives raise or lower the signal
Transcription factor E2F1 (Homo sapiens), sequence (Q01094 whole entry, looked up): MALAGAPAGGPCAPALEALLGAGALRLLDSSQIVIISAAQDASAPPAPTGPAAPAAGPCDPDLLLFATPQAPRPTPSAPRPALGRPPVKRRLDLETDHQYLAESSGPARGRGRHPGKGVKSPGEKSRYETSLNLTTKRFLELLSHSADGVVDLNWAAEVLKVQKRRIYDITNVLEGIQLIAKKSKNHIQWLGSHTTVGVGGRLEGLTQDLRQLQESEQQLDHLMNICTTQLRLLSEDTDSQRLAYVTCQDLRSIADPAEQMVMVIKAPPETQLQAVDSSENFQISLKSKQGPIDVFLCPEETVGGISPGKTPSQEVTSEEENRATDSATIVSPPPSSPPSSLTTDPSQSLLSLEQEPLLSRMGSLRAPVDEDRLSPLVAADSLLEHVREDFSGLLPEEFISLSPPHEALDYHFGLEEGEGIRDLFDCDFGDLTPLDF
Summary of the method: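 Total RNA from 24 h-treated, reporter-transfected HepG2 cells undergoes DNase I treatment, oligo(dT) reverse transcription, PCR and 6-FAM primer extension before capillary electrophoresis.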

[9] = ATG_E_Box_CIS: Attagene CIS-FACTORIAL HepG2 Assay for human Enhancer Box (E-box) (AID 2282936); conditions: HepG2 E-box cis-reporter transcription, actives raise or lower the signal
Summary of the method: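 DMSO served as negative control and baseline for bidirectional fitting. Human hepatoma HepG2 cells, transiently transfected with cis-reporter constructs, were dosed 24 h; reporter mRNA read by RT-PCR and capillary electrophoresis.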

[10] = ATG_M_61_CIS: Attagene CIS-FACTORIAL HepG2 Assay for M61 Transcription Factor (Internal Marker) (AID 2282937); conditions: HepG2 Attagene CIS-FACTORIAL M61 internal marker reporter; actives raise or lower the signal
Summary of the method: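 Fluorescence from labelled cDNA fragments, separated by capillary electrophoresis, quantifies reporter induction. HepG2 cells bearing transiently transfected cis-promoter MRTUs were incubated with test chemical for 24 h; DMSO defined baseline for gain/loss fitting.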

Measured: AC50

FCOC(C(F)(F)F)C(F)(F)F
inactive: all assays above

CC1CCC(CO)CC1 (stereo not given)
inactive: all assays above

CCC1CO1 (stereo not given)
inactive: all assays above

O=C(Nc1cccc([N+](=O)[O-])c1)c1cc2ccccc2cc1O
active: [3] 0.411 µM | [4] 2.31 µM | [6] 1.17 µM | [8] 2.35 µM
inactive: all other assays above

FC(F)(F)C(F)(F)C(F)(F)Br
inactive: all assays above

CC(C)(O)C(=O)c1ccccc1
inactive: all assays above

CCCCCCCCC(C)=O
inactive: all assays above

COC(O)c1ccccc1 (stereo not given)
inactive: all assays above

CCCCCC(C)OC(=O)COc1ccc(Cl)c2cccnc12 (stereo not given)
active: [2] 100 µM
inactive: all other assays above

Cc1ccc(C(=O)c2ccccc2)cc1
active: [1] 61.1 µM
inactive: all other assays above

Oc1ccc(Cc2ccccc2O)cc1
inactive: all assays above

OCC1CCC(CO)CC1 (stereo not given)
inactive: all assays above

COc1cccc(O)c1
inactive: all assays above

O=C(O)C(=O)O
inactive: all assays above

CCc1cccc(CC)c1NC(=O)C(=O)O
inactive: all assays above

Cc1ccc(C)c(S(=O)(=O)O)c1
inactive: all assays above

C=Cc1ccc(O)c(OC)c1
inactive: all assays above

CC1CCC(C(=O)O)CC1 (stereo not given)
inactive: all assays above

FC(F)(F)C1(F)C(F)(F)C(F)(F)C(F)(F)C1(F)F
inactive: all assays above

O=C1c2ccccc2C(=O)c2c(O)c(O)cc(O)c21
active: [1] 27.3 µM | [3] 0.303 µM | [4] 19.8 µM | [9] 8.54 µM
inactive: all other assays above

CCCCN(C)C
inactive: all assays above

CCCC=O
inactive: all assays above

CC1COCc2cc3c(cc21)C(C)(C)C(C)C3(C)C (stereo not given)
active: [2] 158 µM | [3] 91.3 µM | [4] 79.4 µM | [5] 173 µM | [7] 100 µM | [8] 159 µM | [9] 179 µM
inactive: [1] | [6] | [10]

O=C(NCc1ncc(C(F)(F)F)cc1Cl)c1c(Cl)cccc1Cl
active: [2] 81.4 µM | [8] 43.1 µM
inactive: all other assays above

COc1ccccc1NC(=O)c1cc2ccccc2cc1O
active: [1] 100 µM | [2] 41.9 µM | [3] 0.0553 µM | [6] 26.1 µM | [9] 26.7 µM
inactive: all other assays above

O=S(=O)(c1ccc(OCc2ccccc2)cc1)c1ccccc1O
active: [1] 51.6 µM | [2] 33.4 µM | [3] 46.8 µM | [7] 31.7 µM
inactive: all other assays above

C/C=C/C(=O)C1=C(C)CCCC1(C)C
active: [1] 174 µM | [2] 24.6 µM | [3] 72.2 µM | [4] 27.6 µM | [6] 27.3 µM
inactive: all other assays above

Oc1cccc2c(O)cccc12
active: [1] 64.5 µM | [3] 0.578 µM | [9] 27.3 µM
inactive: all other assays above

C=CC(F)(F)C(F)(F)C(F)(F)C(F)(F)F
inactive: all assays above

CCC(C)c1ccccc1O (stereo not given)
inactive: all assays above

CC1CNCC(C)O1 (stereo not given)
inactive: all assays above

O=C1Cc2ccccc2N1c1c(Cl)cccc1Cl
active: [2] 66.4 µM | [6] 100 µM
inactive: all other assays above

NCCN
inactive: all assays above

O=S(=O)(O)C(F)(F)C(F)(F)C(F)(F)C(F)(F)C(F)(F)C(F)(F)C(F)(F)C(F)(F)C(F)(F)C(F)(F)F
active: [2] 8.16 µM and 10.2 µM | [3] 50.1 µM and 45.9 µM | [4] 22.4 µM and 16.6 µM
inactive: all other assays above

c1ccc(CNc2ncnc3c2ncn3C2CCCCO2)cc1 (stereo not given)
active: [3] 57 µM
inactive: all other assays above

NNc1nc(-c2ccc([N+](=O)[O-])cc2)cs1
active: [4] 10.6 µM | [6] 18.3 µM
inactive: all other assays above

COc1cc(OC)nc(NC(=O)NS(=O)(=O)Nc2ccccc2C(=O)N(C)C)n1
inactive: all assays above

O=C(F)C(F)(F)C(F)(F)C(F)(F)C(F)F
inactive: all assays above

Cc1ccc(S(=O)(=O)O)cc1
inactive: all assays above

c1ccc2c(c1)CCC2
inactive: all assays above

CCCCCCCCCCCCCCCC(=O)OC
inactive: all assays above

CCCCCCCCCCCCCCCCCC[N+](C)(C)Cc1ccccc1
inactive: [1] | [4] | [7] | [10]
active: [2] 12.8 µM | [3] 12.3 µM | [5] 88.1 µM | [6] 4.38 µM | [8] 12.8 µM | [9] 18.4 µM

COCN(COC)c1nc(N(COC)COC)nc(N(COC)COC)n1
inactive: all assays above

CCCCCCOC(=O)c1ccc(O)cc1
active: [1] 51 µM | [2] 41.8 µM | [4] 50.4 µM | [5] 54.9 µM | [9] 51.6 µM
inactive: all other assays above
